# Sampled rows, rich in hits. Any-hit rate of the full collection: about 6.2%.
# HT1080NT lethal – qHTS for induction of synthetic lethality in tumor cells producing 2HG: qHTS for the HT-1080-NT fibrosarcoma cell line | AID 686970, 2013 | 360,000 compounds, 1.6% hits | Potency, µM (top dose mostly 46.1 µM), without a hit: at the highest dose activity, negative = less viability, hits mostly cytotoxic | HT-1080-NT fibrosarcoma viability, CellTiter-Glo ATP luminescence, 48 h;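 note: NT is the 2HG producing partner of a matched IDH1 knockdown line; 0% = DMSO-treated cells and -100% = media-only wells without cells; nearly all actives have a fitted effect of over 55% in size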
#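 HT-1080-NT fibrosarcoma cells (2HG-overproducing), 750 cells/well in RPMI with 5% FBS, dosed after 2 h and incubated 48 h at 37C. CellTiter-Glo luminescence normalized to DMSO and no-cell wells; concentration-response curves fitted and classed.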
# KB-V1 cytotox – qHTS assay for MDR1-selective chemotherapeutics: Primary screen using the drug-selected MDR subline cells KB-V1 | Potency, µM (titrated, usually from 46.1 µM), usual class: cytotoxic | 400,000 compounds, 3.4% hits | KB-V1 MDR cells viability, CellTiter-Glo, 72 h; note: % is set by controls: 0 for no effect and ±100 for the full control effect; nearly all actives have a fitted effect of over 60% in size
#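 Readout: CellTiter-Glo luminescence, 10 min after addition. Cells: KB-V1 MDR subline, 72 h at 37 degrees C with compound. Analysis: corrected, normalized data fitted to concentration-effect curves.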
# HT1080 IDH1KD tx – qHTS for induction of synthetic lethality in tumor cells producing 2HG: qHTS for the HT-1080-IDH1KD cell line; HT-1080 IDH1 knockdown viability, ATP luminescence, 48 h; Potency, µM (doses to about 46.1 µM), without a hit: at the top dose activity, negative = toxicity, hits mostly cytotoxic; 360,000 compounds, 2% hits; AID 686971, 2013;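 note: 0% = DMSO wells and -100% = cell-free medium wells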
#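 CellTiter-Glo luminescence after 48 h compound exposure at 37 degrees C of IDH1-knockdown HT-1080 cells in 5% FBS RPMI. %Activity scaled between DMSO wells and cell-free media wells, with curves fitted and assigned curve classes.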
# KB-3-1 cytotox – qHTS assay for MDR1-selective chemotherapeutics: Primary screen using the parental adenocarcinoma cell KB-3-1 | KB-3-1 viability, CellTiter-Glo ATP luminescence, 72 h | Potency, µM (top dose mostly 46.1 µM), actives largely listed as cytotoxic | 400,000 compounds, 1.4% hits; note: % is set by controls: 0 for no effect and ±100 for the full control effect; nearly all actives have a fitted effect of over 60% in size
#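 Viability of parental KB-3-1 cells, measured by CellTiter-Glo luminescence, followed a 72 h incubation at 37 °C with pinned compounds in phenol-red-free DMEM containing 10% FBS.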
# ATXN viability – Viability Counterscreen for Primary qHTS for Inhibitors of ATXN expression. S2 cells (HEK-293 line with an ATXN2-luciferase reporter) viability, CellTiter-Fluor protease fluorescence, 24 h. 400,000 compounds, 0.49% hits. Potency, µM (doses to about 56.7 µM), usual class: cytotoxic; note: nearly all actives have a fitted effect of over 40% in size
# ATXN2 expr inh – Primary qHTS for Inhibitors of ATXN expression | HEK-293 ATXN2-luciferase reporter, luminescence, 24 h | Potency, µM (highest dose often 57 µM), without a hit: top-dose activity change, negative = inhibition, hits mostly inhibitors | 360,000 compounds, 0.72% hits | AID 1745845, 2022; note: % is set by controls: 0 for no effect and ±100 for the full control effect; nearly all actives have a fitted effect of over 55% in size
#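 ATXN2-luciferase reporter cells (luciferase flanked by upstream and downstream ATXN2 gene portions) were treated 24 h at 37 °C with compounds at up to 57 uM. SteadyGlo luminescence gave expression; GF-AFC fluorescence gave viability.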
# Numbers without * were called inactive; i = inactive; ? = inconclusive; nt = no result given. Calls come from the whole dose curve; as a rule, active = well fitted curve in the direction sought with a large enough effect; inconclusive = small, poorly fitted or top-dose-only effect, or another doubt; inactive = no such curve, though single readings can be large; an effect the other way counts as inactive or inconclusive. Potency is the fitted concentration of half-maximal effect.
SMILES,HT1080NT lethal,KB-V1 cytotox,HT1080 IDH1KD tx,KB-3-1 cytotox,ATXN viability,ATXN2 expr inh
CC(C)n1ncc2c(C(=O)Nc3cccc(S(=O)(=O)N(C)C)c3)cc(C3CC3)nc21,-2.5%,8.2µM*,-2.7%,?,i,-12.4%
O=C(N/N=C/c1cc(Br)ccc1OC(=O)c1ccc(Br)cc1)c1ccncc1,20.6µM*,i,?,?,i,?
O=C(OCc1ccc(Br)cc1)c1ccncc1,-0.5%,i,8.9%,i,i,nt
Cc1cc(CCNC=O)c(C)c2c1sc1ccccc12,-6.1%,16.4µM*,-10.4%,16.4µM*,i,42.3%
N#Cc1c(-c2ccccc2)c(C#N)c2nc3ccccc3n2c1N,-4.3%,i,-1.7%,i,nt,-31.4%
CCOC(=O)[C@@H]1[C@H]2COc3ccccc3[C@@H]2N2C(=O)N(c3ccc(Br)cc3)C(=O)[C@@]12C,-0.5%,i,0.6%,i,?,13.4%
COc1ccccc1C(=O)NC(=S)Nc1ccc(N2CCN(C(=O)c3ccco3)CC2)cc1,3.7%,i,12.1%,i,i,-37.4%
CCN(c1cccc(C)c1)S(=O)(=O)c1ccc2[nH]cc(C(=O)NCCCOC)c(=O)c2c1,nt,?,nt,i,i,-23.4%
CC(/C=C/c1ccccc1)=N\NC(=O)CCc1ccccc1,12.1%,i,-0.2%,i,?,5.5%
CNC(=O)Nc1cc(C(F)(F)F)cc(C(F)(F)F)c1,8.4%,i,9.0%,i,nt,6.0%
CCC1CCCCN1CCCNC(=O)c1cc2c(Cl)nc3ccc(C)cc3c2s1 (stereo unspecified),nt,i,nt,i,nt,nt
COc1ccc(-c2ccc(CCC(=O)O)n2-c2ccccc2C(F)(F)F)cc1,nt,i,nt,18.4µM*,i,-23.6%
O=[N+]([O-])c1cc(C(F)(F)F)ccc1NCCNC(=S)Nc1ccc(Cl)cc1,17.8µM*,?,?,i,?,?

# Compound activity from PubChem.
